{
  "source": "the supplement of paper PMC8699584",
  "key": {"[1]": {"system": "Molm13", "assay": "cell viability relative to DMSO control (bortezomib = 0%); higher = less growth inhibition", "settings": "10 nM; 72 h", "procedure,_shortened": "(§1)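 Each plate's values were converted to percentages by linear regression, taking DMSO-treated cells as 100% and positive-control-treated cells as 0%. These plates were 384-well plates of 679 approved and investigational compounds at a single 10 nM dose, onto which acute myeloid leukemia cells were dispensed at 1000 cells per well in 50 µL for 72 h, in duplicate. Cell viability came from CellTiter-Glo luminescence on an EnVision reader.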"}, "[2]": {"system": "Mv4-11", "assay": "cell viability relative to DMSO control (bortezomib = 0%); higher = less growth inhibition", "settings": "10 nM; 72 h", "procedure,_shortened": "as §1"}},
  "note": "“And” between values parts separate entries of the source, which are not always exact repeats. Equal entries are not always repeated. Structures can show the parent of a compound that is named as a salt. ± gives the standard deviation of the averaged measurements.",
  "data": [
    {"smiles": "C[C@H](NC(=O)/C(C#N)=C/c1cccc(Br)n1)c1ccccc1", "values": [
      {"measurement": "cell viability", "setting": "[1]", "result": "103 ± 0.31", "unit": "%"},
      {"measurement": "cell viability", "setting": "[2]", "result": "99.3 ± 5.6", "unit": "%"}
    ]},
    {"smiles": "COC(=O)C1=CC[C@@]23CC[C@@H]([C@@](C)(/C=C/C=C(\\C)C(=O)O)OC2=O)[C@@]3(OC(C)=O)CC1", "note": "[Pseudolaric Acid B]", "values": [
      {"measurement": "cell viability", "setting": "[1]", "result": "101 ± 3.5", "unit": "%"},
      {"measurement": "cell viability", "setting": "[2]", "result": "104 ± 11", "unit": "%"}
    ]},
    {"smiles": "Clc1cnccn1", "note": "[2-Chloropyrazine]", "values": [
      {"measurement": "cell viability", "setting": "[1]", "result": "113 ± 6.1", "unit": "%"},
      {"measurement": "cell viability", "setting": "[2]", "result": "94.5 ± 27", "unit": "%"}
    ]},
    {"smiles": "COc1cc(N2CCN(C)CC2)ccc1Nc1nccc(-c2cn(C)c3cnccc23)n1", "values": [
      {"measurement": "cell viability", "setting": "[1]", "result": "118 ± 3.1", "unit": "%"},
      {"measurement": "cell viability", "setting": "[2]", "result": "117 ± 7", "unit": "%"}
    ]},
    {"smiles": "Cc1ccc(NC(=O)c2ccc(CN3CCN(C)CC3)cc2)cc1Nc1nccc(-c2cccnc2)n1", "note": "[Imatinib (STI571)]", "values": [
      {"measurement": "cell viability", "setting": "[1]", "result": "97.6 ± 9.5", "unit": "%"},
      {"measurement": "cell viability", "setting": "[2]", "result": "97.2 ± 9.2", "unit": "%"}
    ]},
    {"smiles": "C=CC(=O)Nc1cc(Nc2nccc(-c3cn(C)c4ccccc34)n2)c(OC)cc1N(C)CCN(C)C", "values": [
      {"measurement": "cell viability", "setting": "[1]", "result": "107 ± 17", "unit": "%"},
      {"measurement": "cell viability", "setting": "[2]", "result": "114 ± 3.5", "unit": "%"}
    ]},
    {"smiles": "COc1cc(Nc2ncc3c(n2)-c2ccc(Cl)cc2C(c2c(F)cccc2OC)=NC3)ccc1C(=O)O", "note": "[MLN8237(Alisertib)]", "values": [
      {"measurement": "cell viability", "setting": "[1]", "result": "99.5 ± 6.3", "unit": "%"},
      {"measurement": "cell viability", "setting": "[2]", "result": "114 ± 4.2", "unit": "%"}
    ]},
    {"smiles": "Nc1nccc(Oc2ccc3c(C(=O)Nc4cccc(C(F)(F)F)c4)cccc3c2)n1", "values": [
      {"measurement": "cell viability", "setting": "[1]", "result": "94.7 ± 6.4", "unit": "%"},
      {"measurement": "cell viability", "setting": "[2]", "result": "117 ± 8.5", "unit": "%"}
    ]},
    {"smiles": "Oc1cc(O)cc(/C=C/c2ccc(O)c(O)c2)c1", "note": "[Piceatannol]", "values": [
      {"measurement": "cell viability", "setting": "[1]", "result": "101 ± 6.1", "unit": "%"},
      {"measurement": "cell viability", "setting": "[2]", "result": "108 ± 11", "unit": "%"}
    ]},
    {"smiles": "COc1cc2ncnc(Oc3ccc(CC(=O)Nc4cnn(C(C)C)c4)cc3)c2cc1OC", "values": [
      {"measurement": "cell viability", "setting": "[1]", "result": "24.8 ± 4.2", "unit": "%"},
      {"measurement": "cell viability", "setting": "[2]", "result": "29.8 ± 2.1", "unit": "%"}
    ]},
    {"smiles": "CC(C)c1ccc2oc3nc(N)c(C(=O)O)cc3c(=O)c2c1", "note": "[Amlexanox]", "values": [
      {"measurement": "cell viability", "setting": "[1]", "result": "96.8 ± 11", "unit": "%"},
      {"measurement": "cell viability", "setting": "[2]", "result": "92.6 ± 2.2", "unit": "%"}
    ]},
    {"smiles": "N#Cc1ccc(COc2ccc(-c3cccc4nc(NC(=O)C5CC5)nn34)cc2)cn1", "note": "[GLPG0634 analogue]", "values": [
      {"measurement": "cell viability", "setting": "[1]", "result": "107 ± 8.4", "unit": "%"},
      {"measurement": "cell viability", "setting": "[2]", "result": "119 ± 3.4", "unit": "%"}
    ]},
    {"smiles": "CC(C)(C)n1nc(Cc2cccc3ccccc23)c2c(N)ncnc21", "values": [
      {"measurement": "cell viability", "setting": "[1]", "result": "106 ± 29", "unit": "%"},
      {"measurement": "cell viability", "setting": "[2]", "result": "106 ± 3", "unit": "%"}
    ]},
    {"smiles": "COc1c(C)c(C(=O)c2ccc(N)c(C(=O)O)c2)n2ccccc12", "values": [
      {"measurement": "cell viability", "setting": "[1]", "result": "107 ± 23", "unit": "%"},
      {"measurement": "cell viability", "setting": "[2]", "result": "114 ± 7.3", "unit": "%"}
    ]},
    {"smiles": "CN1CCN(c2nc(C3=C(c4c[nH]c5ccccc45)C(=O)NC3=O)c3ccccc3n2)CC1", "note": "[Sotrastaurin]", "values": [
      {"measurement": "cell viability", "setting": "[1]", "result": "99 ± 21", "unit": "%"},
      {"measurement": "cell viability", "setting": "[2]", "result": "109 ± 11", "unit": "%"}
    ]},
    {"smiles": "CNC(=O)c1cc(Oc2ccc(NC(=O)c3cccc(C(F)(F)F)c3)cc2)ccn1", "values": [
      {"measurement": "cell viability", "setting": "[1]", "result": "96.3 ± 16", "unit": "%"},
      {"measurement": "cell viability", "setting": "[2]", "result": "103 ± 4.9", "unit": "%"}
    ]},
    {"smiles": "O=c1cc(-c2ccc(O)cc2)oc2cc(O)c(O)c(O)c12", "note": "[Scutellarein]", "values": [
      {"measurement": "cell viability", "setting": "[1]", "result": "108 ± 3.9", "unit": "%"},
      {"measurement": "cell viability", "setting": "[2]", "result": "100 ± 5.4", "unit": "%"}
    ]},
    {"smiles": "C#Cc1cccc(Nc2ncnc3cc(OCCOC)c(OCCOC)cc23)c1", "note": "[Erlotinib hydrochloride]", "values": [
      {"measurement": "cell viability", "setting": "[1]", "result": "108 ± 9.8", "unit": "%"},
      {"measurement": "cell viability", "setting": "[2]", "result": "121 ± 20", "unit": "%"}
    ]},
    {"smiles": "NC(=O)c1ccccc1Nc1ccnc(Nc2cccc(O)c2)n1", "values": [
      {"measurement": "cell viability", "setting": "[1]", "result": "106 ± 34", "unit": "%"},
      {"measurement": "cell viability", "setting": "[2]", "result": "89.2 ± 14", "unit": "%"}
    ]},
    {"smiles": "O=C(NOCC1CC1)c1cc(Br)c(F)c(F)c1Nc1ccc(I)cc1Cl", "values": [
      {"measurement": "cell viability", "setting": "[1]", "result": "110 ± 11", "unit": "%"},
      {"measurement": "cell viability", "setting": "[2]", "result": "113 ± 2.4", "unit": "%"}
    ]},
    {"smiles": "CCS(=O)(=O)N1CC(CC#N)(n2cc(-c3ncnc4[nH]ccc34)cn2)C1", "note": "[Baricitinib†(Phosphate)]", "values": [
      {"measurement": "cell viability", "setting": "[1]", "result": "112 ± 13", "unit": "%"},
      {"measurement": "cell viability", "setting": "[2]", "result": "115 ± 5.4", "unit": "%"}
    ]},
    {"smiles": "COc1cc(N2CCC(N3CCN(C)CC3)CC2)ccc1Nc1ncc(Cl)c(Nc2ccccc2P(C)(C)=O)n1", "note": "[Brigatinib]", "values": [
      {"measurement": "cell viability", "setting": "[1]", "result": "115 ± 41", "unit": "%"},
      {"measurement": "cell viability", "setting": "[2]", "result": "108 ± 28", "unit": "%"}
    ]},
    {"smiles": "Oc1ccc(-c2nc(-c3ccc(F)cc3)c(-c3ccncc3)[nH]2)cc1", "values": [
      {"measurement": "cell viability", "setting": "[1]", "result": "94% and 105%"},
      {"measurement": "cell viability", "setting": "[2]", "result": "104% and 106%"}
    ]},
    {"smiles": "O=C1NC(=O)/C(=C\\c2ccc3nccnc3c2)S1", "values": [
      {"measurement": "cell viability", "setting": "[1]", "result": "116 ± 13", "unit": "%"},
      {"measurement": "cell viability", "setting": "[2]", "result": "104 ± 13", "unit": "%"}
    ]},
    {"smiles": "COc1ccc(S(=O)(=O)N(CCO)c2ccccc2CN(C)C/C=C/c2ccc(Cl)cc2)cc1", "note": "[KN-93 Phosphate]", "values": [
      {"measurement": "cell viability", "setting": "[1]", "result": "99.1 ± 2.2", "unit": "%"},
      {"measurement": "cell viability", "setting": "[2]", "result": "101 ± 5.2", "unit": "%"}
    ]},
    {"smiles": "O=c1sn(-c2cccc3ccccc23)c(=O)n1Cc1ccccc1", "note": "[Tideglusib]", "values": [
      {"measurement": "cell viability", "setting": "[1]", "result": "116 ± 9.5", "unit": "%"},
      {"measurement": "cell viability", "setting": "[2]", "result": "95.4 ± 20", "unit": "%"}
    ]},
    {"smiles": "Cc1ccc(Nc2nccc(N(C)c3ccc4c(C)n(C)nc4c3)n2)cc1S(N)(=O)=O", "note": "[Pazopanib]", "values": [
      {"measurement": "cell viability", "setting": "[1]", "result": "101 ± 36", "unit": "%"},
      {"measurement": "cell viability", "setting": "[2]", "result": "104 ± 4.1", "unit": "%"}
    ]},
    {"smiles": "CS(=O)(=O)N1CCc2c(-c3cnc(N)nc3)nc(N3CCOCC3)nc21", "values": [
      {"measurement": "cell viability", "setting": "[1]", "result": "119.7 ± 0.72", "unit": "%"},
      {"measurement": "cell viability", "setting": "[2]", "result": "126 ± 9.7", "unit": "%"}
    ]},
    {"smiles": "Cn1cc(-c2ccc3nnc(Sc4ccc5ncccc5c4)n3n2)cn1", "values": [
      {"measurement": "cell viability", "setting": "[1]", "result": "127 ± 6.4", "unit": "%"},
      {"measurement": "cell viability", "setting": "[2]", "result": "104 ± 4.2", "unit": "%"}
    ]},
    {"smiles": "Nc1nc(N)c2nc(-c3cccc(O)c3)c(-c3cccc(O)c3)nc2n1", "values": [
      {"measurement": "cell viability", "setting": "[1]", "result": "96.7 ± 5", "unit": "%"},
      {"measurement": "cell viability", "setting": "[2]", "result": "120 ± 11", "unit": "%"}
    ]},
    {"smiles": "Cc1c(CN2CCN(S(C)(=O)=O)CC2)sc2c(N3CCOCC3)nc(-c3cnc(N)nc3)nc12", "values": [
      {"measurement": "cell viability", "setting": "[1]", "result": "106 ± 16", "unit": "%"},
      {"measurement": "cell viability", "setting": "[2]", "result": "107 ± 9.6", "unit": "%"}
    ]},
    {"smiles": "COc1cc2ncn(-c3cc(OCc4ccccc4S(C)(=O)=O)c(C#N)s3)c2cc1OC", "values": [
      {"measurement": "cell viability", "setting": "[1]", "result": "83.4 ± 8.5", "unit": "%"},
      {"measurement": "cell viability", "setting": "[2]", "result": "104 ± 5.9", "unit": "%"}
    ]},
    {"smiles": "CC(C)(C)c1cc(NC(=O)Nc2ccc(-c3cn4c(n3)sc3cc(OCCN5CCOCC5)ccc34)cc2)no1", "note": "[Quizartinib (AC220)]", "values": [
      {"measurement": "cell viability", "setting": "[1]", "result": "9.37 ± 9.1", "unit": "%"},
      {"measurement": "cell viability", "setting": "[2]", "result": "3.71 ± 2.9", "unit": "%"}
    ]},
    {"smiles": "O=C1NC(=O)C(c2c[nH]c3ccccc23)=C1c1c[nH]c2ccccc12", "note": "[Bisindolylmaleimide IV]", "values": [
      {"measurement": "cell viability", "setting": "[1]", "result": "105 ± 5.2", "unit": "%"},
      {"measurement": "cell viability", "setting": "[2]", "result": "100 ± 2.6", "unit": "%"}
    ]}
  ]
}
